Assay outcomes as filed in PubChem.
Rab9 prom act: qHTS Assay for Rab9 Promoter Activators | Potency, µM (series often up to 9.22 µM), without a hit: at the top dose activation, negative = inhibition, actives largely listed as activators | Huh7 Rab9 promoter-luciferase reporter, luminescence, 24 h | actives 2.8% (n = 320,000); also: % of control where 0% means no effect; nearly all actives have a fitted effect of over 60% in size
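Cell-based reporter: Huh7 stable for Rab9 promoter-driven luciferase, plated in reduced-serum medium with 10% FBS at 1500 cells/well, compound-treated 24 h at 37 °C, luminescence read after 10 min reagent.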
FLuc modulator: qHTS profiling assay for firefly luciferase inhibitor/activator using purifed enzyme and Km concentrations of substrates (counterscreen for miR-21 project). purified FLuc, Km substrates, luminescence inhibition. AID 588342, 2011. Potency, µM (highest dose often 57.5 µM), inactives show top-dose activity change, negative = inhibition, hits mostly inhibitors. actives 6.9% (n = 360,000). Luciferin 4-monooxygenase (Photinus pyralis), P08659;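 also: plate controls were vehicle for no effect and reference inhibitor for full effect; nearly all actives have a fitted effect of over 55% in size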
Target sequence (P08659 whole entry, looked up): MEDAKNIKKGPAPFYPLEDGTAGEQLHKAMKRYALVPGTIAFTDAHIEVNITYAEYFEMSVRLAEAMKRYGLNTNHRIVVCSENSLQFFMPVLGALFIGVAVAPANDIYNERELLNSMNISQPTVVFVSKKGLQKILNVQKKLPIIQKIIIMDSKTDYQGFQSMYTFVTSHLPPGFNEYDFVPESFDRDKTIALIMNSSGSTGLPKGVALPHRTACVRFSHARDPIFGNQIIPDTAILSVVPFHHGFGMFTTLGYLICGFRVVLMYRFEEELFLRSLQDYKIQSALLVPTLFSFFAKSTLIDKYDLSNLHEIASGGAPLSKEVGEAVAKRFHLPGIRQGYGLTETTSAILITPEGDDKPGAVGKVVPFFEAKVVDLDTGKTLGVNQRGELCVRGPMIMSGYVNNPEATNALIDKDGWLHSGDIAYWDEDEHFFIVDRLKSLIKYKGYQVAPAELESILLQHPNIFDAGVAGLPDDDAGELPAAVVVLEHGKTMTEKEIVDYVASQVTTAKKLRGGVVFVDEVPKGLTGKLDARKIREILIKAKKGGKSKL
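Biochemical qHTS of compounds, final roughly 60 µM downward over six points, against 10 nM purified firefly luciferase using Km concentrations of substrates (10 uM D-luciferin, 10 uM ATP) in Tris acetate pH 7.5 buffer; luminescence output.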
ELG1 genotoxic: qHTS screen for small molecules that induce genotoxicity in human embryonic kidney (HEK293T) cells expressing luciferase-tagged ELG1 | HEK293T ELG1-luciferase reporter, luminescence, 16 h | Potency, µM (highest dose often 46 µM), without a hit: at the highest dose activity change, positive = activation, usual class: activators | actives 1.3% (n = 330,000); also: % of control where 0% means no effect; nearly all actives have a fitted effect of over 60% in size
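Genotoxic stress is detected as increased luminescence from luciferase-tagged ELG1 in HEK293T cells, measured with ONE-Glo after a 16 hr treatment at 37 °C.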
ELG1 repair inh: qHTS screen for small molecules that inhibit ELG1-dependent DNA repair in human embryonic kidney (HEK293T) cells expressing luciferase-tagged ELG1; HEK293T ELG1-luciferase reporter, luminescence, 16 h; DNA damage induced by 5-fluorouridine; Potency, µM (highest dose often 46.1 µM), for inactives: at the top dose activity change, negative = inhibition, actives largely listed as inhibitors; actives 2.3% (n = 330,000); AID 504467, 2011; also: % is scaled to controls: 0 for no effect and ±100 for the full control effect; nearly all actives have a fitted effect of over 55% in size
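Luminescence from the luciferase reporter, measured 30 min after ONE-Glo reagent at room temperature, was the read-out. Beforehand, 2,000 cells per well were exposed for 16 hr at 37 °C to 5-fluorouridine together with compound or vehicle.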
NPC1 promoter act: qHTS Assay for NPC1 Promoter Activators. Huh7 NPC1 promoter luciferase reporter, 24 h. Potency, µM (series often up to 9.22 µM), for inactives: at the highest dose activation, usual class: activators. actives 2.4% (n = 320,000); also: % of control where 0% means no effect; nearly all actives have a fitted effect of over 60% in size
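Luciferase expression driven by the NPC1 promoter was measured in stably transfected Huh7 cells after a 24 h compound incubation, using a luciferase reagent and a luminescence read.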
SMN2 splice enh: qHTS Assay for Enhancers of SMN2 Splice Variant Expression; AID 1458, 2008; Potency, µM (series often up to 46.1 µM), inactives show top-dose activity change, positive = activation, hits mostly activators; actives 2.8% (n = 210,000); HEK293 SMN2-luciferase splicing reporter, luminescence, 30-36 h; also: % of control where 0% means no effect; nearly all actives have a fitted effect of over 55% in size
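HEK293 cells carry an SMN2 […]–luciferase reporter in which exon 7 inclusion puts luciferase in frame. Cells were plated 10-12 h before compound addition, then incubated 30-36 h at 37C. ONE-Glo luminescence was read; sodium butyrate at 4.5 mM final served as control.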
* marks the source's active call; other numbers are inactive results; ? = inconclusive; . = no result shown; [ ] = remark or other dose. An excerpt weighted towards active compounds, which were near 9.2% of everything screened. Calls follow the shape of the dose curve; as a rule, active = well fitted curve in the direction sought with a large enough effect; inconclusive = small, poorly fitted or top-dose-only effect, or another doubt; inactive = no such curve, though single readings can be large; an effect the other way counts as inactive or inconclusive. Potency is read from the fitted curve at half-maximal effect.

SMILES	Rab9 prom act	FLuc modulator	ELG1 genotoxic	ELG1 repair inh	NPC1 promoter act	SMN2 splice enh
CC1=CC(=C2C(=O)c3ccccc3C2=O)C=C(C)N1C	2.5µM*	12µM*	?	?	2.5µM*	7%
COc1ccc(-c2cc(=Nc3ccc(C)cc3)c3ccccc3o2)cc1	-33%	0%	-9%	?	-7%	-20%
COc1ccc(C(=O)Nc2cccc(/C(C)=N\NC(=O)c3ccoc3C)c2)cc1OC	16%	17µM*	-11%	?	12%	.
COc1ccccc1-c1nc(-c2cccc(C)c2)no1	0.11µM*	1.2µM*	1.2µM*	?	0.32µM*	4.5µM*
CCN1CCN(c2cc(C)c3cc(NC(=O)c4cccc(OC)c4)ccc3n2)CC1	20%	19µM*	12%	?	16%	.
Cc1ccc(N2CC(C)Cn3c2nc2c3c(=O)[nH]c(=O)n2C)cc1C (stereo not given)	-4%	0%	0%	9.2µM*	0%	.
COc1cccc(-c2ncc3ccccn23)c1	2.8µM*	8.5µM*	?	?	4µM*	14µM*
COc1ccc(-c2nnc(SCc3ccccc3F)o2)cc1OC	?	24µM*	23%	?	29%	18%
CCS(=O)(=O)c1ccc(O)c(NC(=O)CC2(CC(=O)O)CCCC2)c1	2%	5%	1%	6%	3%	.
Cc1cccc(NC(=O)c2cc([N+](=O)[O-])ccc2NCC2CCCO2)n1 (stereo not given)	-9%	-2%	-16%	15µM*	-2%	-21%
CC(=C/c1ccccc1)/C=N/NC(=O)c1cccs1	1µM*	0.95µM*	1.8µM*	?	1.4µM*	.
CC(C)CNc1nc(N)c([N+](=O)[O-])c(N2CCCCCC2)n1	-1%	0%	-9%	7.3µM*	-1%	.
CCN(CC(=O)Nc1cc(S(=O)(=O)N2CCCCC2)ccc1C)Cc1ccccc1	-6%	5%	-4%	-3%	-1%	.
CC(=O)N1CCc2c(sc3c2c(=O)n(-c2ccccc2)c(=O)n3CC(=O)c2ccc(Cl)cc2)C1	.	-1%	.	.	.	8%
Cc1ccc(Oc2cnc3ccccc3n2)cc1	?	12µM*	7%	22%	?	5%
COc1ccc(OC)c(NC(=S)N2c3ccccc3CC2C)c1 (stereo not given)	-4%	-19%	-10%	18µM*	-3%	.
Cc1ccccc1OCc1ccc(-c2nc(C#N)c(N3CCC(C(N)=O)CC3)o2)o1	.	-20%	.	.	.	.
CCOC(=O)c1nc(NCc2ccccc2)sc1C	24%	?	12%	?	19%	.
COc1ccc(-n2cc(CNCCc3cnc[nH]3)c(-c3cccc(F)c3)n2)cc1	-21%	19µM*	2%	1%	-5%	-84%
CCOc1ccc2noc3c2c1C(=O)c1ccccc1-3	-2%	-9%	0%	?	8%	15%
Cc1ccc(C=Nc2cccnc2N)cc1	2%	6.7µM*	-2%	?	-3%	?
Nc1oc2ccccc2c1C(=O)Cc1ccccc1O[C@@H]1O[C@H](CO)[C@@H](O)[C@H](O)[C@H]1O	-2%	4%	-15%	-3%	-3%	.
CCOC(=O)CN(C)C(=O)CCc1nnc(-c2ccsc2)o1	-2%	-9%	-1%	0%	0%	.
CCOC(=O)CNC(=O)Cc1ccc(OC)cc1	-2%	-3%	5%	?	2%	.
Cc1ccc(OCC(=O)Nc2ccc(-c3nc4ccccc4o3)cc2)c(C)c1	.	-1%	.	.	.	?
SMILES	Rab9 prom act	FLuc modulator	ELG1 genotoxic	ELG1 repair inh	NPC1 promoter act	SMN2 splice enh
Cc1c(C(=O)N(Cc2ccc(Cl)cc2)CC2CCCO2)oc2ccc(F)cc12 (stereo not given)	.	2%	.	.	.	.
Cc1ccc([N+](=O)[O-])cc1NC(=O)c1c(-c2ccccc2)noc1C	-2%	3%	0%	4%	-3%	.
Cc1nc(C)c(-c2csc(Nc3ccccn3)n2)s1	0.5µM*	2.4µM*	?	?	0.56µM*	.
CC(=O)c1ccc(NC(=O)CSc2nccn2C)cc1	11%	-8%	13%	?	22%	.
COc1cc(OC)cc(C(=O)O/N=C(\N)c2ccccn2)c1	0.63µM*	6.7µM*	?	?	0.89µM*	.
COC(=O)[C@@]1(Cc2ccc(F)cc2)[C@H]2c3cc(C(=O)N(C)C)n(Cc4ccccc4)c3C[C@H]2CN1C(=O)c1ccccc1	-5%	4%	2%	-19%	-5%	-35%
CC(/C=C/C(=O)c1ccc(C)cc1)=C\c1ccccc1	?	4.3µM*	18%	?	?	-26%
COc1ccc(-c2cc(-c3ccccc3)c(C#N)c(SCC(O)CS(=O)(=O)Cc3ccccc3)n2)cc1 (stereo not given)	.	0%	.	.	.	2%
Cc1nc(NC(=O)c2cnccn2)ccc1Br	2µM*	8.5µM*	?	?	2.8µM*	.
COc1ccc(OC)c(N=c2ssnc2Cl)c1	1%	15µM*	-10%	-12%	-5%	-4%
O=C(Nc1ccccc1)c1cnc2n(c1=O)CCS2	?	?	15%	?	25%	?
COc1ccc(CNC(=O)Cc2coc3ccc(C)cc23)cc1	.	?	.	.	.	-9%
Cc1cnc(NC(=O)CC2CCCC2)s1	?	?	?	?	?	18µM*
CCOC(=O)c1[nH]c2c(c1Cc1ccccc1OC)C(=O)CC(c1ccc(OCC)cc1)C2 (stereo not given)	.	0%	.	.	.	-5%
Nc1nc2ccc(Oc3ccccc3)cc2s1	4µM*	8.5µM*	8.2µM*	?	2.8µM*	?
COc1ccc(OCC(=O)N/N=C(\C)c2ccc(OC)cc2)cc1	1%	24µM*	1%	-1%	-2%	-8%
Cc1ccc(NC(=S)Nc2ccc(S(=O)(=O)N3CCOCC3)cc2)cc1S(=O)(=O)N1CCOCC1	1%	3%	-12%	?	-4%	-5%
Nc1c(-c2ccccc2)cnc2c(-c3ccccc3)cnn12	0.11µM*	0.24µM*	0.73µM*	?	0.32µM*	.
